CYP2C19 inhib: human CYP2C19 inhibition; P33261; actives 21% (n = 96,000); inhibition, % at 5 µM; CYP2C19 Supersomes, luciferin-H EGE luminescence, 30 min;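 active = CYP2C19 inhibition above a set limit at 5 µM in the primary screen, cut at about 50% in these data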
Mac1 fbg inh: blocks human CD11b/CD18 adhesion to fibrinogen | K562 CD11b/CD18 adhesion to fibrinogen, ATPlite luminescence; Mn2+ added to activate the integrin | actives 0.54% (n = 93,000) | inhibition, % at 10 µM;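 active = primary inhibition of 50% or more at 10 µM, then 40% or more on retest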
Target sequence (P05107 whole entry, looked up, other chains not shown): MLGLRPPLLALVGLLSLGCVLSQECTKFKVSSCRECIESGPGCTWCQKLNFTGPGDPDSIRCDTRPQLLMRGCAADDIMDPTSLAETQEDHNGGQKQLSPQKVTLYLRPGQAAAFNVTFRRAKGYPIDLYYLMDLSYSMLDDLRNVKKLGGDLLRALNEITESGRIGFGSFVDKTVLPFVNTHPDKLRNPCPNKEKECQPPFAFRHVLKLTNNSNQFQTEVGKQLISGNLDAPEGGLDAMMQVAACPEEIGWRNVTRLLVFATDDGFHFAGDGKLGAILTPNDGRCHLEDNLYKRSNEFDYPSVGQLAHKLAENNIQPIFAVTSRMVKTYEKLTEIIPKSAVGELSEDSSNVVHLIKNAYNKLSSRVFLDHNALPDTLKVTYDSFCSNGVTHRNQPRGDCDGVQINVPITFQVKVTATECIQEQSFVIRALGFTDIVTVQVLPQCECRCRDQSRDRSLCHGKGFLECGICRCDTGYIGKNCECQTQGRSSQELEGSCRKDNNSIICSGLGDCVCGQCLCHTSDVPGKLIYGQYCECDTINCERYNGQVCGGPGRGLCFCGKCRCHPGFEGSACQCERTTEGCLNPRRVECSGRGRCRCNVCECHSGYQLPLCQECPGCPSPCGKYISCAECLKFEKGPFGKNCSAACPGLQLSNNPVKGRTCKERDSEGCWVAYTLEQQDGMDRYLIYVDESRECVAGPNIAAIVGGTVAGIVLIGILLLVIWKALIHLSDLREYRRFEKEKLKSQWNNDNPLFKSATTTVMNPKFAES
CYP2C9 act: increases human cytochrome P450 2C9 activity; P11712; recombinant CYP2C9, luciferin-H conversion, luminescence; stronger effect = higher value; factor 1 = untreated enzyme, 0 = blocked; activation factor at 5 µM; actives 1.4% (n = 96,000);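 active = activation factor of 2 or more for CYP2C9 at a 5 µM dose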
CYP2C9 inh: human CYP2C9 inhibition | CYP2C9 Supersomes, luciferin-H conversion, luminescence | inhibition, % at 5 µM | actives 20% (n = 96,000) | AID 777;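 active = blocking of liver enzyme CYP2C9 beyond about 50% at 5 µM, limit read from the data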
CYP2C19 act: cytochrome P450 2C19 (human) activation. P33261. recombinant CYP2C19, luciferin-H EGE luminescence; stronger effect = higher value; 0 = fully inhibited enzyme, 1 = untreated enzyme. activation factor at 5 µM. 96,000 tested, under 10 active;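 active = activation factor of at least 2 at 5 µM in the primary screen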
Mac1 fbg enh: CD11b/CD18-fibrinogen binding enhancement. P05107+P11215. K562 CD11b/CD18 adhesion to fibrinogen, ATPlite luminescence. activation, % at 10 µM. actives 0.07% (n = 93,000). AID 1499;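 active = 10 µM primary screen giving 50% or more activity, confirmed by 40% or more on retest at that dose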
Numbers stand for hits; – = inactive; · = not tested or not shown. Hits are enriched below; roughly 28% of the tested compounds scored in any of these assays.

SMILES	CYP2C19 inhib	Mac1 fbg inh	CYP2C9 act	CYP2C9 inh	CYP2C19 act	Mac1 fbg enh
Cn1nnnc1SCc1nnc(-c2ccccc2Br)o1	65	–	–	–	–	–
CCOC(=O)C1CCCN(CC(=O)NC2=Nc3ccccc3N=C(C)C2c2ccccc2)C1 (configuration not stated)	89.8	–	–	91.4	–	–
Cc1ccc(C)c(N(C(=O)Cn2nnc(-c3cccs3)n2)C(C(=O)NC2CC2)c2ccc(C)o2)c1 (configuration not stated)	–	–	–	–	–	–
O=S(=O)(Nc1nc2ccccc2nc1N1CCN(c2ccccc2F)CC1)c1ccc(Cl)cc1	–	–	–	100.1	–	–
COc1ccc2c(C)cc(Sc3nnnn3-c3ccccc3)nc2c1	·	–	·	·	·	–
O=C(CCS(=O)(=O)Cc1ccc(Cl)cc1)NCCCN1CCN(c2ccccc2F)CC1	–	–	–	–	–	–
CC(=O)N1N=C(c2cccc([N+](=O)[O-])c2)OC1c1ccccc1Cl (configuration not stated)	62	–	–	86	–	–
Cc1ccc(S(=O)(=O)NCCSc2nnnn2-c2ccc(C(N)=O)cc2)cc1	–	–	–	–	–	–
CC(C(=O)NCc1ccccc1)N1C(=O)CN(C)C(=O)c2ccccc21 (configuration not stated)	–	–	–	–	–	–
CC(=O)c1c(C)[nH]c(C(=O)N2CCc3ccccc32)c1C	68.9	–	–	69.3	–	–
CCOC(=O)C1CCCCN1Cc1cccc(C(F)(F)F)c1 (configuration not stated)	–	–	–	–	–	–
CN(C(=O)c1cc2n(n1)C(C(F)(F)F)CC(c1ccco1)N2)c1ccccc1 (configuration not stated)	–	–	–	–	–	–
c1ccc(-n2c(-c3ccco3)nnc2-c2ccco2)cc1	–	–	–	–	–	–
CN1CCN(CCCNC(=O)c2ccc3c(c2)N(Cc2ccccc2)CCS3)CC1	–	–	–	–	–	–
c1ccc(CCN2CCN(c3ncnc4c3cnn4-c3ccccc3)CC2)cc1	78.7	–	–	77.6	–	–
Cc1nc2sc(C(c3ccccc3)N3CCN(c4ccccc4F)CC3)c(O)n2n1 (configuration not stated)	66	–	–	–	–	–
CCCCN(CC)Cc1ccc(CNC(=O)Nc2ccc(OCC)cc2)o1	–	–	–	–	–	–
CCOc1ccc(-c2nc(C#N)c(NCc3ccc4c(c3)OCO4)o2)cc1	–	–	–	–	–	–
CC/C(=N\NC(=O)Nc1ccccc1)c1ccccc1	·	–	·	·	·	–
CCn1c(SCC(=O)Nc2cccc(NC(=O)c3ccco3)c2)nnc1-c1cccs1	56	–	–	65	–	–
CCOC(=O)C1CCN(S(=O)(=O)c2cc(Br)cc3c2N(C(=O)C2CC2)CC3)CC1	60	–	–	–	–	–
CCOc1cc(/C=N/NC(=O)Cn2nc([N+](=O)[O-])cc2C)cc(Br)c1OCc1ccccc1C	–	–	–	70	–	–
Cc1ccc(C)c(-c2cc(C(=O)NCc3cccs3)c3ccccc3n2)c1	–	–	–	51.8	–	–
CCc1nnc(NC(=O)CSc2nnc(C)n2CC2CCCO2)s1 (configuration not stated)	–	–	–	–	–	–
CC(C)CC(=O)Nc1nnn(C)n1	–	–	–	–	–	–
SMILES	CYP2C19 inhib	Mac1 fbg inh	CYP2C9 act	CYP2C9 inh	CYP2C19 act	Mac1 fbg enh
Clc1ccccc1CSc1nnc(-c2cccnc2)n1Cc1ccco1	71	–	–	–	–	–
CCCCOC(=O)CSC1=C(C#N)C(c2ccc3c(c2)OCO3)CC(=O)N1 (configuration not stated)	–	–	–	57	–	–
CCOC(=O)C(CC)n1cnc2c(oc3ccccc32)c1=O (configuration not stated)	–	·	–	–	–	·
O=C(COC(=O)c1ccc(S(=O)(=O)NCc2ccco2)cc1)NCCC1=CCCCC1	–	–	–	–	–	–
Cc1ccc(-c2nc3ncccc3o2)cc1NC(=O)c1cc2ccccc2o1	–	–	–	–	–	–
O=C(Cc1c(Cl)cccc1Cl)OCC(=O)N1CCc2ccccc2C1	·	–	·	·	·	–
COc1cccc(CNC(=O)C(CCSC)NS(=O)(=O)c2ccc3c(c2)oc(=O)n3C)c1 (configuration not stated)	–	–	–	–	–	–
Cc1ccc(C2/C(=C(\O)c3ccc4c(c3)OCCO4)C(=O)C(=O)N2CCCN(C)C)o1 (configuration not stated)	–	–	–	–	–	–
COc1cccc(NC(=O)CSc2nncn2-c2ccccn2)c1	62.3	–	–	–	–	–
Clc1ccc(OCc2nnc(-c3ccccc3Br)o2)cc1	96	–	–	–	–	–
CS(=O)(=O)Nc1ccc(Cc2ccc(NS(C)(=O)=O)cc2)cc1	–	–	–	52	–	–
CCC(C)NS(=O)(=O)c1ccc(OCC(=O)NCc2ccc3c(c2)OCO3)cc1 (configuration not stated)	–	–	–	–	–	–
CC(NC(=O)CSc1nnc(CC(=O)Nc2ccc(Cl)c(Cl)c2)n1C)c1ccccc1 (configuration not stated)	–	–	–	–	–	–
O=C(CN1C(=O)c2ccccc2C1=O)N1CCOCC1	–	–	–	–	–	–
COc1cc(C2NC(=O)NC(C)=C2C(=O)OC2CCCCC2)cc(Br)c1O (configuration not stated)	79.4	–	–	95.7	–	–
Cc1ccc2c(c1)N(CC(=O)Nc1ccc3c(c1)OCCO3)C(=O)CO2	–	–	–	–	–	–
O=C1Nc2cc(Cl)c(Cl)cc2N(O)N1c1ccc(Cl)c(Cl)c1	–	–	–	54	–	–
C=CCn1c(SCC(=O)c2cc(C)n(C(C)COC)c2C)nc2sc(C)c(C)c2c1=O (configuration not stated)	88.9	–	–	91.3	–	–
Cc1cc(C)n2nc(SCn3nnc4ccccc4c3=O)nc2n1	72	–	–	–	–	–
CCS(=O)(=O)c1ccc2c(c1)N(S(C)(=O)=O)CC(C(=O)NCCOC)O2 (configuration not stated)	–	·	–	–	–	·
O=C1CN(C(=O)CN2CCCC2)C(c2ccccc2)c2cc(Br)ccc2N1 (configuration not stated)	–	–	–	–	–	–
Cc1ccc(C(C)C)c(OCC(=O)NN=C2CCCCCCC2)c1	·	–	·	·	·	–
CCNC(=O)NCCc1c[nH]c2ccc(Cl)cc12	78	–	–	–	–	–
O=[N+]([O-])c1cccc(NC(=S)NCCc2ccccc2)c1	·	104	·	·	·	–
O=C(O)Cc1ccc(C(=O)c2ccccc2F)s1	50	–	–	–	–	–
O=C(c1ccccc1)n1ccc(-c2cnc(-c3ccccc3)s2)n1	56	–	–	–	–	–
CC(C)n1c(N2CCN(C(=O)c3cccs3)CC2)nc2ccccc21	50.9	–	–	58.5	–	–
O=C(NCc1ccc2c(c1)OCO2)c1cccc([N+](=O)[O-])c1	89.0	–	–	–	–	–

Compound activity from PubChem.
